Source: PubChem BioAssay
USP7 block – inhibitors of human USP7 deubiquitinase. Q93009. purified USP7, Ub-rhodamine cleavage fluorescence. inhibition, % at 20 µM. 0.3% of 47,000 active
USP28 inh – blocks human USP28 ubiquitin-rhodamine cleavage; Q96RU2; purified USP28, Ub-rhodamine cleavage fluorescence, 30 min; inhibition, % at 25 µM; 3% of 47,000 active; AID 1645857
USP17 block – human USP17-like deubiquitinase inhibition; 6.5% of 47,000 active; purified USP17, Ub-rhodamine cleavage fluorescence, 3 h; inhibition, % at 50 µM; A8MUK1
USP8 inh – inhibitors of human USP8 deubiquitinase; purified USP8, Ub-rhodamine cleavage fluorescence, 30 min; inhibition, % at 20 µM; 4.2% of 47,000 active; AID 1645853
USP30 block – inhibitors of human USP30 deubiquitinase; 5.3% of 47,000 active; purified USP30, Ub-rhodamine cleavage fluorescence; AID 1645860; inhibition, % at 25 µM; Q70CQ3
USP10 inh – blocks human USP10 ubiquitin-rhodamine cleavage. inhibition, % at 20 µM. Q14694. 1.1% of 47,000 active. purified USP10, Ub-rhodamine fluorescence, 60 min
Starred values were filed as active, the others as inactive. Sampled rows, rich in hits. Any-hit rate of the full collection: about 13%. No stated cut-off is given here; in the data, active means inhibition above about 30%; inactive means the rest.

Results for Cc1c(-c2nnc(-c3ccccn3)o2)nnn1-c1cccc(Cl)c1 ?
USP7 block: -32.3; USP28 inh: 94.2*; USP17 block: 11.4; USP8 inh: 0.8; USP30 block: 69.5*; USP10 inh: -0.2

How did O=C(/C=C/c1ccc(F)cc1)Nc1ccc2c(c1)OCCO2 do in these assays?
USP7 block: 2.3; USP28 inh: 86.2*; USP17 block: 7.0; USP8 inh: 5.8; USP30 block: 19.8; USP10 inh: 5.5

How did Cc1cccc(CSc2nc(C)nc3c2oc2ccccc23)c1 do in these assays?
USP7 block: 0.8; USP28 inh: 0.0; USP17 block: 3.3; USP8 inh: -1.2; USP30 block: 11.3; USP10 inh: 1.0

How did Cc1ccccc1NC(=O)Cn1c(C)nc2c(c1=O)CCN(Cc1ccccc1)C2 do in these assays?
USP7 block: -2.5; USP28 inh: -3.5; USP17 block: 16.3; USP8 inh: 49.2*; USP30 block: -20.8; USP10 inh: -13.6

How did O=C1C(NS(=O)(=O)Cc2ccc(Cl)cc2)CCN1c1ccccc1 (centres undefined) do in these assays?
USP7 block: 16.4; USP28 inh: 8.0; USP17 block: 17.8; USP8 inh: 31.4*; USP30 block: 15.7; USP10 inh: 5.4

How did COc1ccc(-n2cc(C(=O)NCCc3ccc(F)cc3)nn2)cc1 do in these assays?
USP7 block: 12.8; USP28 inh: 6.9; USP17 block: 17.0; USP8 inh: 37.5*; USP30 block: 29.4; USP10 inh: 16.8

How did CC(Oc1ccccc1Cl)C(=O)Nc1ccc2nsnc2c1 (centres undefined) do in these assays?
USP7 block: -10.2; USP28 inh: 17.5; USP17 block: 13.1; USP8 inh: 36.2*; USP30 block: 24.6; USP10 inh: 2.7

How did Cc1cccc(C(=O)N2C[C@@H]3OCC(=O)N(C4CCOCC4)[C@H]3C2)n1 do in these assays?
USP7 block: 2.1; USP28 inh: 4.6; USP17 block: -4.5; USP8 inh: -5.6; USP30 block: 12.6; USP10 inh: -4.4

What do the screens show for `Cc1ccc(-c2cc(C(F)F)n3ncc(C(=O)Nc4ccc5c(c4)OCO5)c3n2)cc1`?
USP7 block: 0.1; USP28 inh: 10.3; USP17 block: 22.3; USP8 inh: 47.2*; USP30 block: 11.1; USP10 inh: -0.5

What do the screens show for `CC12CCCC(O1)c1c(cc3c(c1O)C(=O)c1c(O)cc(O)cc1C3=O)O2` (centres undefined)?
USP7 block: -13.7; USP28 inh: -26.5; USP17 block: -21.9; USP8 inh: -17.5; USP30 block: -125.3; USP10 inh: -7.4

What do the screens show for `O=c1c2cc(Br)ccc2ncn1Cc1csc(-c2ccc(Cl)cc2)n1`?
USP7 block: -9.0; USP28 inh: -28.5; USP17 block: -29.5; USP8 inh: 12.0; USP30 block: -121.1; USP10 inh: -8.3

What do the screens show for `Cc1ccc(CNS(=O)(=O)c2cc3n(c2)CCCNC3=O)o1`?
USP7 block: -11.6; USP28 inh: -22.0; USP17 block: -44.9; USP8 inh: -21.4; USP30 block: -125.4; USP10 inh: -6.2

What do the screens show for `O=C(c1cnn2cccnc12)N1CCC(c2ccn3nccc3n2)CC1`?
USP7 block: 8.7; USP28 inh: 14.5; USP17 block: 17.5; USP8 inh: 3.7; USP30 block: 33.4*; USP10 inh: 6.5

What do the screens show for `Cc1cccc(CN2CC=C(C(=O)Nc3ccccc3)CC2)c1`?
USP7 block: -6.1; USP28 inh: -17.7; USP17 block: -20.7; USP8 inh: -16.2; USP30 block: -64.6; USP10 inh: -6.5

Results for CC(=O)Nc1ccc(S(=O)(=O)NCc2ccc(C(=O)NCCN3CCCCCC3)cc2)cc1 ?
USP7 block: -11.1; USP28 inh: -5.5; USP17 block: 34.6*; USP8 inh: -9.9; USP30 block: -122.8; USP10 inh: -6.0

Results for COc1ccc(OC)c(-n2nnc(-c3nc(-c4ccccc4C)no3)c2C)c1 ?
USP7 block: -12.6; USP17 block: 31.5*; USP8 inh: 0.0; USP10 inh: 9.6

What do the screens show for `Cc1ccc(NC(=O)C2CCCN(C(=O)c3cc(-c4cccnc4)n[nH]3)C2)cc1` (centres undefined)?
USP7 block: -0.1; USP28 inh: -0.7; USP17 block: 1.9; USP8 inh: -27.0; USP30 block: 1.9; USP10 inh: 0.1

What do the screens show for `COc1ccc(CC(=O)OCC(=O)N2c3ccccc3NC(=O)C2(C)C)cc1`?
USP7 block: -17.6; USP28 inh: 13.2; USP17 block: 34.2*; USP8 inh: 32.9*; USP30 block: -12.2; USP10 inh: 9.4

Results for O=C(Nc1nc(C(=O)N2CCN(c3ccccn3)CC2)co1)C1CC1 ?
USP7 block: -0.6; USP28 inh: -13.3; USP17 block: -12.3; USP8 inh: -31.9; USP30 block: -7.3; USP10 inh: -0.1

What do the screens show for `CNc1cc(C)nc(C2CN(C(=O)c3ccn[nH]3)CCO2)c1` (centres undefined)?
USP7 block: -0.3; USP28 inh: -5.6; USP17 block: -1.2; USP8 inh: 4.8; USP30 block: -6.4; USP10 inh: 0.0

How did O=C(Cc1nc(-c2ccccc2)n[nH]1)Nc1ccc(F)cc1F do in these assays?
USP7 block: -0.7; USP28 inh: -6.1; USP17 block: -18.8; USP8 inh: -0.7; USP30 block: -20.6; USP10 inh: -4.7

What do the screens show for `Cc1ccc(Nc2nc(O)c(CC(=O)Nc3cccc(Cl)c3C)s2)cc1C`?
USP7 block: 12.2; USP28 inh: 6.4; USP17 block: 13.6; USP8 inh: 63.0*; USP30 block: 15.0; USP10 inh: 30.5*

How did O=C(Nc1ccc(Cl)cn1)c1ccn(COc2ccccc2)n1 do in these assays?
USP7 block: 3.5; USP28 inh: 11.8; USP17 block: 14.7; USP8 inh: 16.6; USP30 block: 15.8; USP10 inh: 2.2

How did COc1ccc(O)c(C(=O)OCc2cc(=O)oc3ccc4ccccc4c23)c1 do in these assays?
USP7 block: 1.6; USP28 inh: -12.6; USP17 block: 50.9*; USP8 inh: 36.7*; USP30 block: -191.6; USP10 inh: -3.6

What do the screens show for `C=C1NC(=O)C(C)C(CCC(C)C(=O)/C=C/C(C)=C/CCC(C)CCCCCC)OC(=O)C(CCC(N)=O)NC(=O)C(C)CNC1=O` (centres undefined)?
USP7 block: -7.7; USP28 inh: -7.0; USP17 block: 5.5; USP8 inh: -46.4; USP30 block: -59.0; USP10 inh: -8.5

What do the screens show for `O=C(C1COc2ccccc2O1)N1CCc2cc(-c3ccno3)ccc21` (centres undefined)?
USP7 block: -0.2; USP28 inh: -9.3; USP17 block: -5.4; USP8 inh: -55.3; USP30 block: -5.4; USP10 inh: -0.9

What do the screens show for `O=C(Nc1ccc(Oc2cccc3cccnc23)cc1)c1cccs1`?
USP7 block: -14.4; USP28 inh: 86.2*; USP17 block: -21.4; USP8 inh: -137.7; USP30 block: -27.0; USP10 inh: 3.3

How did Cc1ccn2c(=O)cc(COc3cccc(NC(=O)Nc4ccccc4)c3)nc2c1 do in these assays?
USP7 block: -12.9; USP28 inh: -9.2; USP17 block: -18.0; USP8 inh: -38.6; USP30 block: -67.3; USP10 inh: -10.8
